Source: PubChem BioAssay
In the library only some 0.48% were active in any assay of this set; here they are far more common.
LGR2 inh – inhibitors of bursicon-induced Drosophila LGR2 receptor cAMP signaling. HEK293 LGR2, CRE-luciferase, bursicon-stimulated, 4 h. 380,000 compounds, 0.35% hits. AID 720647. inhibition, % at 9.99 µM;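 active means drop in luminescence signal, shown as inhibition above about 50% in the replicate tests, limit read from the data, passing the limit was not always enough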;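 further: agonist challenge used bursicon conditioned medium at about half maximal strength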
NCOA3 inh – inhibits human SRC3 coactivator; 360,000 compounds, 0.17% hits; inhibition, % at 3.6 µM; HEK293 GAL4-SRC3 luciferase reporter, luminescence; AID 588352;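 active means inhibition above a per-campaign cutoff, the mean of all compounds plus 3 SD, cut at about 60% in these data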;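 further: 0% = DMSO-treated cells and 100% = gossypol-treated cells at 36 µM; higher means less SRC3-driven luciferase light from the GAL4 reporter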
LRH-1 inv ag – NR5A2 inverse agonism in reporter assay; O00482; HEK293T StAR-luciferase reporter, LRH-1 transfected, 24 h; inhibition, % at 3.6 µM; 360,000 compounds, 0.13% hits; AID 602396;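 active means inhibition above the mean inhibition of all tested compounds plus 3 SD, cut at about 73% in these data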;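 further: 0% = DMSO wells and 100% = reporter-only cells lacking LRH-1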
Target sequence (O00482 whole entry, looked up): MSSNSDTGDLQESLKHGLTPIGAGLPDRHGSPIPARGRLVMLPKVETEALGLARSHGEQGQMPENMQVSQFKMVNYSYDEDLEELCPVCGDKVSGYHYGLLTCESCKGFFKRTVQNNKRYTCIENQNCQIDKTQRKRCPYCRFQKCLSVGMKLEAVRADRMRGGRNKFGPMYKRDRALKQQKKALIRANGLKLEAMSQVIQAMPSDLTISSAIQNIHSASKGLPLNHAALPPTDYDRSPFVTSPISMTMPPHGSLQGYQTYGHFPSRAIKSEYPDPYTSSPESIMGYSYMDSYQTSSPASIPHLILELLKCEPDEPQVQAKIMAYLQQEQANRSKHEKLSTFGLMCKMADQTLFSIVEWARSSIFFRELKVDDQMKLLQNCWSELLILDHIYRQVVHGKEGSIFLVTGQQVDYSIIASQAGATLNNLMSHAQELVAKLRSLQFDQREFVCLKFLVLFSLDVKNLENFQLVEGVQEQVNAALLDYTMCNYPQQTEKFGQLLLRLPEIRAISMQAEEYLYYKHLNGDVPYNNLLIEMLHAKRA
SRC2 inh – human SRC2 (NCOA2) inhibition; HEK293 GAL4-SRC2 luciferase reporter, luminescence; inhibition, % at 9 µM; 370,000 compounds, 0.17% hits; AID 651957;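 active means inhibition above the mean inhibition of all tested compounds plus 3 SD, set per campaign, cut at about 52% in these data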;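 further: 0% = DMSO treated cells and 100% = cells given Gossypol at 36 µM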
NCOA1 inh – inhibits human SRC1 coactivator; HEK293 GAL4-SRC1 luciferase reporter, luminescence; AID 588354; inhibition, % at 3.6 µM; Q15788; 360,000 compounds, 0.12% hits;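 active means inhibition above the campaign mean plus 3 SD, with each screening campaign given its own cutoff, cut at about 60% in these data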;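 further: 0% = DMSO treated cells and 100% = gossypol at 36 µM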
Active calls of the source: *; nt = no result shown.

SMILES | LGR2 inh | NCOA3 inh | LRH-1 inv ag | SRC2 inh | NCOA1 inh
CN(C)c1ccc(C=c2c3cc([N+](=O)[O-])ccc3n3c2cc(-c2ccccc2)[n+]3C)cc1 | 43 | 53 | 61 | -4 | 12
CCC(=O)N(C)C[C@@H]1Oc2ncc(C#CC(C)C)cc2C(=O)N([C@H](C)CO)C[C@@H]1C | 8 | nt | nt | nt | nt
C[C@@H]1CCCCO[C@@H](CN(C)C)[C@@H](C)CN([C@@H](C)CO)C(=O)c2cc(NC(=O)C3CCCCC3)ccc2O1 | 7 | nt | nt | nt | nt
c1ccc(CCc2nn3c(-c4ccncc4)nnc3s2)cc1 | nt | 61 | 7 | 45 | 68*
C[C@H](CO)N1C[C@H](C)[C@@H](CN(C)Cc2ccc(Oc3ccccc3)cc2)Oc2c(NC(=O)Nc3cccc4ccccc34)cccc2C1=O | -1 | nt | nt | nt | nt
Cc1ccccc1/C=C/C(=O)c1ccc([N+](=O)[O-])o1 | 92* | nt | nt | 25 | nt
COc1cccc(/C=C/C(=O)Nc2cccc(C(C)=O)c2)c1OC | -34 | -49 | -81 | -63 | -54
Cc1noc(C)c1S(=O)(=O)Nc1ccc2c(c1)CC(=O)N([C@@H](C)CO)C[C@@H](C)[C@@H](CN(C)CC1CCCCC1)O2 | 10 | nt | nt | nt | nt
Cc1ccc(-c2cc3onc(-c4ccccc4)c3c(=O)n2C)cc1 | 85* | 19 | 24 | 2 | 23
O=C(NCCc1ccccc1)c1ccc2c(c1)OCCO2 | 102* | 53 | 56 | 76* | 48
CCN(CC)c1ccc(/C=N/NC(=O)c2cccc(S(=O)(=O)Nc3ccccc3OC)c2)c(O)c1 | 36 | 81* | 33 | 32 | 73*
CC(=O)Nc1ccc(NC2=C(Cl)C(=O)c3ccccc3C2=O)cc1 | 56* | nt | nt | -47 | nt
Cc1ccc(-c2cc(C(=O)N3CCOCC3)no2)cc1 | 63* | -33 | -63 | 14 | -38
CC1CCCCN1c1ncnc(N)c1[N+](=O)[O-] (centres undefined) | 17 | 43 | 5 | 43 | 45
OC(c1cc(-c2ccc(C(F)(F)F)cc2)nc(C(F)(F)F)c1)C1CCCCN1 (centres undefined) | 2 | 13 | 20 | 4 | -58
Cc1nnc(NC(=O)c2ccc(N3CCCC3=O)cc2)s1 | -22 | -25 | -58 | -10 | -3
Cc1nc2c(-c3ccccc3)cnn2c(N)c1-c1ccccc1 | 57* | 67* | 60 | 53* | 72*
CC1Cc2ccccc2N1c1ncnc(N)c1[N+](=O)[O-] (centres undefined) | 64* | 64* | 41 | 72* | 66*
O=C1C(Cl)=C(Nc2ccc3cn[nH]c3c2)C(=O)c2ccccc21 | -29 | -13 | 19 | 88* | -27
O=C(O)c1ccccc1C(=O)Nc1ccc(Oc2cccc3ccccc23)cc1 | 18 | 71* | 62 | 89* | 56
c1ccc(-c2cn3c4c(sc3n2)CCCC4)cc1 | 74* | -61 | -33 | -48 | -48
CSc1ccc(NC(=O)Nc2cc(C)ccn2)cc1 | 58* | -106 | -144 | -46 | -92
COc1cccc(NC(=O)N[C@H]2C=C[C@@H](CC(=O)N3CCCCC3)O[C@H]2CO)c1 | 26 | nt | nt | nt | nt
O=C(NCc1ccc(F)cc1)C(c1ccccc1)c1ccccc1 | 7 | 7 | 3 | 7 | -45
COc1cccc(NC(=O)N2CC3(C2)[C@H](c2ccccc2)[C@H](CO)N3C(=O)C2CC2)c1 | -6 | nt | nt | nt | nt
SMILES | LGR2 inh | NCOA3 inh | LRH-1 inv ag | SRC2 inh | NCOA1 inh
CC(=O)C1CCC2C3CC=C4CC(SC(=N)N)CCC4(C)C3CCC12C (centres undefined) | 90* | 16 | 9 | -14 | 12
O=c1[nH]c(=O)n([C@H]2C[C@H](O)[C@@H](CO)O2)cc1C(F)(F)F | 0 | 65* | -35 | -27 | 77*
C[C@@H]1CCCCO[C@@H](CN(C)C(=O)Cc2ccccc2)[C@H](C)CN([C@@H](C)CO)C(=O)c2cc(NS(C)(=O)=O)ccc2O1 | -2 | nt | nt | nt | nt
CCN1CCN(CC(=O)N2N=C(c3cccs3)CC2c2ccc(OC)c(OC)c2)C(=O)C1=O (centres undefined) | -8 | 25 | 3 | 14 | 10
O=C(C[C@@H]1CC[C@H](NC(=O)Nc2cccc(F)c2)[C@H](CO)O1)NCC1CCCCC1 | 6 | nt | nt | nt | nt
Oc1cccc2cc(Nc3ccccc3)cnc12 | -3 | 69* | 90* | 14 | 57
CO[C@H]1CN(C)C(=O)c2ccc(NC(=O)Nc3cc(F)ccc3F)cc2OC[C@H](C)N(C(=O)c2cnccn2)C[C@H]1C | 7 | nt | nt | nt | nt
CC(C)(C)c1ccc(Oc2ccc(NC(=O)C3CC=CCC3C(=O)O)cc2)cc1 (centres undefined) | 25 | 19 | 50 | 78* | 4
COc1ccc(C2C(O)C(c3c[nH]c4ccccc34)=NN2C(=O)CCl)cc1 (centres undefined) | 23 | 19 | -6 | 73* | -39
CCCCCCCCCn1c2c(c(=N)c3c1CCC3)CCC2 | nt | 81* | 97* | nt | 71*
O=C(CCCN1C(=O)/C(=C/c2cccs2)SC1=S)NNC(=O)c1cccnc1 | -6 | 11 | 15 | 27 | 5
O=C(CSc1nnc(NC(=O)c2ccc3c(c2)OCO3)s1)NCc1ccco1 | 60* | -74 | -113 | -40 | -80
COc1ccc(CNc2ncc(-c3ccc(F)cc3)n2C)c2ccccc12 | 0 | 14 | -15 | 82* | 26
O=C(O)CCCCCN1C(=O)CSC1=S | nt | 34 | 22 | 81* | 4
COc1ccc(C(=O)NC(=O)Nc2cc(C)ccn2)cc1 | 74* | -47 | -99 | -43 | -84
CNC[C@@H]1Oc2ccc(NC(=O)Nc3ccccc3)cc2C(=O)N([C@H](C)CO)C[C@H]1C | -7 | nt | nt | nt | nt
COc1ccccc1C#Cc1ccc([C@H]2[C@@H](C#N)N(C(=O)C3CCCC3)[C@@H]2CO)cc1 | -11 | nt | nt | nt | nt
COc1cc(OC)cc(-c2cc3nc(C)c(CCC(=O)NC(C)CCc4ccco4)c(C)n3n2)c1 (centres undefined) | nt | 12 | -3 | 32 | -2
CCCCCn1ccc(=N)cc1 | nt | 9 | -7 | 16 | -7
O=C(CCN1C(=O)/C(=C/c2ccccc2Cl)SC1=S)Nc1ccccc1C(=O)O | 16 | 4 | 4 | 8 | -22
O=[N+]([O-])c1ccc(Sc2ccccn2)nc1 | nt | 1 | 11 | 16 | -32
Cc1ccc(C(=O)CN2C(=O)c3ccccc3S2(=O)=O)cc1 | 95* | 63* | 13 | 68* | 48
COc1ccc2nc(-c3ccc(F)cc3)sc2c1 | 92* | -86 | -128 | -2 | -78
C[C@H]1CN([C@@H](C)CO)C(=O)c2cc(NS(=O)(=O)c3cn(C)cn3)ccc2O[C@@H]1CN(C)CC1CCCCC1 | -14 | nt | nt | nt | nt
CCCCC(=O)NC(c1ccccc1Cl)c1ccc2cccnc2c1O (centres undefined) | 22 | 73* | 60 | 32 | 54
COc1cc(N(C)C)ccc1C=c1c2ccccc2n2c1cc(-c1ccccc1)[n+]2C | 79* | 63* | 69 | -54 | 23
CC1CCC(C(C)C)C(OC(=O)Cn2c(-c3ccc(Cl)cc3)[n+](C)c3ccccc32)C1 (centres undefined) | 17 | 31 | 26 | 7 | 18
Cc1ccc2c(C)nc(Nc3nc(CSc4nc5ccccc5[nH]4)cc(=O)[nH]3)nc2c1 | 32 | 65* | 8 | -32 | 52
COCC#Cc1cnc2c(c1)C(=O)N([C@H](C)CO)C[C@@H](C)[C@H](CN(C)Cc1ccc(-c3ccccc3)cc1)O2 | -5 | nt | nt | nt | nt
